Results taken from PubChem BioAssay (NCI).
Compounds without any hit were thinned out: in the full panel of roughly 79,000, 15% have a hit. Calls of active or inactive are those of the source. Rule as the data show it: active = growth inhibition above about 70%; inactive = the rest.

Assays:
[1] = NCI Yeast Anticancer Drug Screen. Data for the rad50 strain (AID 155);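 also: 0% = growth of vehicle-only cultures of the same strain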; details: S. cerevisiae rad50 strain growth inhibition, hits give high values
In short: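 Readout: growth inhibition relative to vehicle-treated cultures. Compound exposure was carried out in a genetically defined yeast strain deficient in DNA damage repair.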

[2] = NCI Yeast Anticancer Drug Screen. Data for the mec2-1 strain (AID 157); details: S. cerevisiae mec2-1 strain, hits give high values
In short: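 Growth inhibition is read against vehicle-treated controls after compound exposure of the mec2-1 yeast strain, which is defective in DNA damage repair or cell cycle control.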

[3] = NCI Yeast Anticancer Drug Screen. Data for the sgs1 mgt1 strain (AID 161);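 also: 0% = growth of cultures given vehicle only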; details: S. cerevisiae sgs1 mgt1 strain, hits give high values
In short: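 Growth of a repair-deficient yeast mutant was monitored after compound treatment and expressed as inhibition relative to vehicle-treated cultures.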

[4] = NCI Yeast Anticancer Drug Screen. Data for the cln2 rad14 strain (AID 165);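 also: 0% = growth equal to vehicle treated cultures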; details: S. cerevisiae cln2 rad14 strain, hits give high values
In short: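 Growth inhibition, relative to vehicle-treated controls, is the read-out. The test organism is a yeast strain with defined genetic alterations, cln2 rad14.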

[5] = NCI Yeast Anticancer Drug Screen. Data for the bub3 strain (AID 167); details: S. cerevisiae bub3 mutant strain, hits give high values
In short: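 Readout: yeast growth inhibition, expressed relative to vehicle-only wells. The test organism is a mutant strain from a panel with lesions in DNA repair or checkpoint genes.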

[6] = NCI Yeast Anticancer Drug Screen. Data for the mlh1 rad18 strain (AID 175); details: S. cerevisiae mlh1 rad18 strain growth inhibition, hits give high values
In short: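 Cells of a genetically altered yeast strain, deficient in DNA damage repair, were treated with compound. Their growth was then compared with that of vehicle-treated cultures to give inhibition.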

[7] = at 5.0 µM (retest, dose inferred, filed as 0.5)
[8] = at 50.0 µM (retest, dose inferred, filed as 5.0)

Measured: growth inhibition

O=C(c1c(F)c(F)c(F)c(F)c1F)N1CCN(C(=O)c2c(F)c(F)c(F)c(F)c2F)C1=S
active: [1]; [8] 91% | [1]; at 50.0 µM 88.2% | [2]; [8] 81% | [2]; at 50.0 µM 88.7% | [3]; [8] 94% | [3]; at 50.0 µM 90.9% | [4]; [8] 88% | [4]; at 50.0 µM 85.3% | [5]; [8] 86% | [5]; at 50.0 µM 85.3% | [6]; [8] 92% | [6]; at 50.0 µM 91.2%
inactive: [1]; [7] 0% | [2]; [7] 15% | [3]; [7] 8% | [4]; [7] 8% | [5]; [7] -7% | [6]; [7] 32%

O=c1[nH]c2ccccc2c2cccc(F)c12
inactive: [1]; [7] 12% | [2]; [7] 10% | [3]; [7] 13% | [4]; [7] 4% | [4]; [8] 68% | [4]; at 50.0 µM 69.5% | [5]; [7] -8% | [6]; [7] 7%
active: [1]; [8] 89% | [1]; at 50.0 µM 94.2% | [2]; [8] 76% | [2]; at 50.0 µM 71.3% | [3]; [8] 88% | [3]; at 50.0 µM 94.8% | [5]; [8] 78% | [5]; at 50.0 µM 91.8% | [6]; [8] 81% | [6]; at 50.0 µM 86.7%

Cc1cc(C)[nH]c(=S)n1.[Pt]
inactive: [1]; [7] -1% | [1]; [8] -9% | [1]; at 50.0 µM 8.7% | [2]; [7] 0% | [2]; [8] -3% | [2]; at 50.0 µM 35.2% | [3]; [7] -2% | [3]; [8] -5% | [3]; at 50.0 µM 12.2% | [4]; [7] 2% | [4]; [8] 7% | [5]; [7] 2% | [5]; [8] -2% | [5]; at 50.0 µM 21.9% | [6]; [7] -2% | [6]; [8] -7% | [6]; at 50.0 µM 0.5%
active: [4]; at 50.0 µM 81.3%

CCCCCN(CCCCC)CCNc1ccc(C)c2sc3ccccc3c(=O)c12
inactive: [1]; [7] 2% | [2]; [7] 7% | [3]; [7] 17% | [4]; [7] 5% | [5]; [7] 7% | [6]; [7] 9%
active: [1]; [8] 96% | [1]; at 50.0 µM 98.6% | [2]; [8] 97% | [2]; at 50.0 µM 97.3% | [3]; [8] 97% | [3]; at 50.0 µM 98.2% | [4]; [8] 93% | [4]; at 50.0 µM 95.7% | [5]; [8] 97% | [5]; at 50.0 µM 96.8% | [6]; [8] 97% | [6]; at 50.0 µM 97%

CN(C)CC1CCCCCC(Br)C1=O (configuration not stated)
inactive: [1]; [7] 18% | [1]; at 50.0 µM 63.9% | [2]; [7] 14% | [3]; [7] 11% | [4]; [7] 12% | [4]; [8] 69% | [5]; [7] -7% | [5]; [8] 21% | [5]; at 50.0 µM 7.05% | [6]; [7] 55%
active: [1]; [8] 78% | [2]; [8] 80% | [2]; at 50.0 µM 70.2% | [3]; [8] 92% | [3]; at 50.0 µM 84% | [4]; at 50.0 µM 91.5% | [6]; [8] 96% | [6]; at 50.0 µM 91%

Cc1ccccc1C1c2c(C)cccc2C(=O)CC1CC(=O)O (configuration not stated)
inactive: [1]; [7] 4% | [1]; [8] 60% | [1]; at 50.0 µM 58% | [2]; [7] 1% | [3]; [7] -1% | [4]; [7] -41% | [4]; at 50.0 µM 13.3% | [5]; [7] 6% | [5]; [8] 67% | [6]; [7] 8%
active: [2]; [8] 72% | [2]; at 50.0 µM 81.5% | [3]; [8] 75% | [3]; at 50.0 µM 82.3% | [4]; [8] 70% | [5]; at 50.0 µM 70% | [6]; [8] 83% | [6]; at 50.0 µM 81.6%

CCC[CH2][Sn]([S][Sn]([CH2]CCC)([c]1ccccc1)[c]1ccccc1)([c]1ccccc1)[c]1ccccc1
active: [1]; [7] 97% | [1]; [8] 94% | [1]; at 50.0 µM 99.3% | [2]; [7] 93% | [2]; [8] 95% | [2]; at 50.0 µM 99.5% | [3]; [7] 99% | [3]; [8] 93% | [3]; at 50.0 µM 99.5% | [4]; [7] 97% | [4]; [8] 83% | [4]; at 50.0 µM 98% | [5]; [7] 98% | [5]; [8] 87% | [5]; at 50.0 µM 98.8% | [6]; [7] 98% | [6]; [8] 91% | [6]; at 50.0 µM 99.3%

COC1/C=C\C=C(/C)C(=O)NC2=CC(=O)C(N)=C(CC(C)CC(OC)C(O)C(C)C=C(C)C1OC(N)=O)C2=O (configuration not stated)
inactive: [1]; [7] -28% | [2]; [7] -23% | [3]; [7] 5% | [4]; [7] -36% | [5]; [7] -16% | [6]; [7] -22%
active: [1]; [8] 88% | [1]; at 50.0 µM 86.4% | [2]; [8] 91% | [2]; at 50.0 µM 87.7% | [3]; [8] 92% | [3]; at 50.0 µM 88% | [4]; [8] 81% | [4]; at 50.0 µM 76.9% | [5]; [8] 93% | [5]; at 50.0 µM 87.9% | [6]; [8] 89% | [6]; at 50.0 µM 84%

NC1NCCC(=O)N1CCc1c[nH]c2ccccc12 (configuration not stated)
inactive: [1]; [7] -18% | [1]; at 50.0 µM 65.9% | [2]; [7] 7% | [2]; at 50.0 µM 54.9% | [3]; [7] -22% | [3]; at 50.0 µM 54.4% | [4]; [7] 31% | [4]; at 50.0 µM 22.3% | [5]; [7] -26% | [6]; [7] -12% | [6]; at 50.0 µM 53.6%
active: [1]; [8] 99% | [2]; [8] 100% | [3]; [8] 99% | [4]; [8] 99% | [5]; [8] 100% | [5]; at 50.0 µM 74.5% | [6]; [8] 100%
